The nature of test [1]: NCI Yeast Anticancer Drug Screen. Data for the rad50 strain (AID 155).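 Also: 0% = growth of vehicle-only cultures of the same strain.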 To be noted: S. cerevisiae rad50 strain growth inhibition; at 50.0 µM; hits give high values. The essentials:
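DNA repair mutant yeast, compound exposure, growth read-out; inhibition is taken relative to vehicle.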

Test [2] is described as follows: NCI Yeast Anticancer Drug Screen. Data for the mec2-1 strain (AID 157). Conditions: S. cerevisiae mec2-1 strain, at 50.0 µM, hits give high values. In outline: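 Using mec2-1 yeast: add compound, measure growth, express inhibition versus vehicle-treated cultures.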
The nature of test [3]: NCI Yeast Anticancer Drug Screen. Data for the sgs1 mgt1 strain (AID 161).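 Also: 0% = growth of cultures given vehicle only.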 To be noted: S. cerevisiae sgs1 mgt1 strain, at 50.0 µM, hits give high values. In outline:
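Growth of a repair-deficient yeast mutant was monitored after compound treatment and expressed as inhibition relative to vehicle-treated cultures.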

Test [4] can be described thus: NCI Yeast Anticancer Drug Screen. Data for the cln2 rad14 strain (AID 165).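 Also: 0% = growth equal to vehicle treated cultures.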 Conditions: S. cerevisiae cln2 rad14 strain, at 50.0 µM, hits give high values. In outline: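 Yeast strain cln2 rad14, bearing defects in cell cycle control and DNA repair, serves as the test system; values reflect growth inhibition compared with vehicle.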
Test [5] is described as follows: NCI Yeast Anticancer Drug Screen. Data for the bub3 strain (AID 167). Conditions: S. cerevisiae bub3 mutant strain, at 50.0 µM, hits give high values. The essentials: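 In this screen, a yeast mutant lacking normal mitotic checkpoint function is challenged with compound. Relative growth versus vehicle gives the inhibition value.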
Test [6] in a line: NCI Yeast Anticancer Drug Screen. Data for the mlh1 rad18 strain (AID 175). To be noted: S. cerevisiae mlh1 rad18 strain growth inhibition; at 50.0 µM; hits give high values. The essentials:
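Steps: expose repair-defective yeast to compound; measure growth; express inhibition against vehicle-treated controls.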

SMILES strings stand for the structures. This is part of a sample that, as a whole, favours compounds with a hit. Of some 79,000 tested, about 15% had one in any assay. A number with no mark means an inactive call. The source made the active and inactive calls. Rule as the data show it: active = growth inhibition above about 70%; inactive = the rest.

For `c1ccc(C2CCOCO2)cc1` (stereo unspecified), the growth inhibition in test [1] was 14.4%; in test [2], 15.7%; in test [3], 15.8%; in test [4], 12.2%; in test [5], 5.7%; in test [6] it was 24.2%.
Regarding `Cc1ccsc1/C=N/Nc1cnccn1`, the growth inhibition in test [1] was 11.1%; in test [2], 2.6%; in test [3], 17.3%; in test [4], 6.15%; in test [5] it was 0.4%; in test [6], 19.9%.
As for `O=C(O)C(CCC1CCC=CCC1)C(=O)O`, the growth inhibition in test [1] is -13.8%; in test [2] it was -6.7%; in test [3] it was -9.25%; in test [4], -2.45%; in test [5] it was 5.6%; in test [6], -7.05%.
For the compound `COc1ccccc1C1CCCCC1OS(=O)(=O)c1ccc(C)cc1` (stereo unspecified), the growth inhibition was -1.15% in test [1]; 3.45% in test [2]; -18.4% in test [3]; -9.65% in test [4]; 12.2% in test [5]; -9.8% in test [6].
For the compound `COC(=O)c1sc(N2CCCC2)nc1N`, the growth inhibition in test [1] is -4.95%; in test [2] it was 9.95%; in test [3] it was 6.4%; in test [4], -1.3%; in test [5], 11.4%; in test [6], -1.85%.
As to `Nc1ccc(S(=O)(=O)Nc2nc3ccccc3nc2Nc2ccc(S(N)(=O)=O)cc2)cc1`, the growth inhibition in test [1] was 6.3%; in test [2] it was -5.05%; in test [3], -13.8%; in test [4] it was -13.7%; in test [5], -10.3%; in test [6], -13.6%.
As for `O=C(O)Cn1ccc(=O)c2cc([N+](=O)[O-])ccc21`, the growth inhibition in test [1] was 41%; in test [2] it was 15.4%; in test [3], -11.1%; in test [4] it was 12.7%; in test [5], 24.9%; in test [6] it was -49%.
Regarding `Cc1ccc(NC(=S)NCC2CCCO2)cc1C` (stereo unspecified), the growth inhibition in test [1] is 9%; in test [2], 7.2%; in test [3], 10.6%; in test [4] it was 8.85%; in test [5], 19.4%; in test [6], 14.7%.
For `Cc1[nH]c(=O)[nH]c(=O)c1N`, the growth inhibition in test [1] is 4.8%; in test [2], -10.4%; in test [3] it was -28.9%; in test [4] it was -19.4%; in test [5], -2.9%; in test [6], 2%.
On to `CN1CCC(n2[nH]c(-c3ccccc3)c(Cc3ccccc3)c2=O)CC1`, for which the growth inhibition was 3.3% in test [1]; -40.6% in test [2]; -13.3% in test [3]; 10.6% in test [4]; -15.1% in test [5]; 5.7% in test [6].
In the case of `CC1(SCC(N)C(=O)O)CC(=O)NC1=O` (stereo unspecified), the growth inhibition in test [1] was -40.5%; in test [2], -33.1%; in test [3] it was -64.5%; in test [4], -36.8%; in test [5], -39.2%; in test [6], -40.1%.
For the compound `CC(=O)Nc1ccc(S(=O)(=O)n2c(=O)oc3cc(Br)ccc32)cc1`, the growth inhibition in test [1] is 7.4%; in test [2] it was 3.35%; in test [3] it was -7%; in test [4], 2.35%; in test [5], 0.05%; in test [6] it was 0.65%.
As for `CN(C)c1ccc(/C=C(\C#N)c2ccc(Cl)cc2Cl)cc1`, the growth inhibition in test [1] was -15.8%; in test [2] it was -14.7%; in test [3] it was -0.35%; in test [4], -25.6%; in test [5], 7%; in test [6], 0.95%.
On to `COc1ccc(-c2cc(-c3ccccc3)[nH]c(=S)c2C#N)cc1`, for which the growth inhibition in test [1] is -23.8%; in test [2] it was -19.8%; in test [3], -55.4%; in test [4] it was -19.1%; in test [5], 13.3%; in test [6], -30.1%.
Consider `CC1=NN(C(=O)CC(=O)Nc2cccc(Cl)c2)C(=O)C1N=Nc1ccc(C(=O)O)cc1` (stereo unspecified), for which the growth inhibition in test [1] is -3.25%; in test [2], 1.35%; in test [3], 6.1%; in test [4], -25%; in test [5], -3.2%; in test [6], 6.55%.
As to `CC(=O)C1CCCCCCC1=O` (stereo unspecified), the growth inhibition is 16.1% in test [1]; -5.35% in test [2]; 4.9% in test [3]; -15.8% in test [4]; -11.8% in test [5]; 16.1% in test [6].
`O=C(O)C1OC1(c1ccccc1Cl)c1ccccc1Cl` (stereo unspecified): the growth inhibition is 7.3% in test [1]; -13.2% in test [2]; 7.8% in test [3]; 1.55% in test [4]; -3.3% in test [5]; 9.55% in test [6].
`CN(C(=O)CCCO)c1cc([N+](=O)[O-])ccc1OCc1ccccc1`: the growth inhibition in test [1] was 7.6%; in test [2] it was 2.8%; in test [3], -1.2%; in test [4], -0.8%; in test [5], 0.7%; in test [6], -0.75%.
As to `O=C(Nc1cccc(O)c1)Nc1ccc(Cl)cc1[N+](=O)[O-]`, the growth inhibition in test [1] was 98.2% (active); in test [2], 99.3% (active); in test [3], 99.2% (active); in test [4], 97.5% (active); in test [5] it was 83% (active); in test [6], 97.8% (active).
Consider `COc1ccccc1NC(=O)Nc1ccc(Nc2ccccc2)cc1`, for which the growth inhibition in test [1] was 92.7% (active); in test [2] it was 94.2% (active); in test [3], 92.2% (active); in test [4], 90.3% (active); in test [5] it was 92.2% (active); in test [6], 92.7% (active).
As for `Cc1cc(N(CCC#N)CCC#N)ccc1/C=C(\NC(=O)/C=C/c1ccccc1)C(N)=O`, the growth inhibition is 3.15% in test [1]; -7.85% in test [2]; 15.1% in test [3]; -10.6% in test [4]; -33.1% in test [5]; -15.8% in test [6].

(Values after PubChem BioAssay (NCI).)
